Reference: PubChem BioAssay (NCATS)
Inconclusive results are not listed. Activity calls are given as the source filed them. Calls come from the whole dose curve; as a rule, active = well fitted curve in the direction sought with a large enough effect; inconclusive = small, poorly fitted or top-dose-only effect, or another doubt; inactive = no such curve, though single readings can be large; an effect the other way counts as inactive or inconclusive.

Experiments:
[1] = target: Glutathione peroxidase 1 (Homo sapiens) (UniProt P07203); test: Primary qHTS Assay for Inhibitors of Recombinant Selenoprotein Glutathione Peroxidase 1 (GPX1) (AID 1845191); note: nearly all actives have a fitted effect of over 65% in size
How it was run: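 NADPH consumption tracked by fluorescence at 340/450 nm between t=0 and t=15 min, room temperature. Final mix: 10 nM GPX1, 100 nM glutathione reductase, 1 mM GSH, 0.5 mM NADPH, 0.5 mM cumene hydroperoxide, 0.01% BSA; 30 min compound–enzyme preincubation.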

[2] = target: Phospholipid hydroperoxide glutathione peroxidase GPX4 (Homo sapiens) (UniProt P36969); test: Primary qHTS Assay for Inhibitors of Recombinant Selenoprotein Glutathione Peroxidase 4 (GPX4) (AID 1845192); note: nearly all actives have a fitted effect of over 65% in size
How it was run: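 NADPH consumption followed by fluorescence at 340/450 nm, t=0 and after 15 min at room temperature. Reaction started with cumene hydroperoxide (0.5 mM final) after 30 min compound–GPX4 preincubation; final 200 nM GPX4, 100 nM GR, 1 mM GSH, 0.5 mM NADPH.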

[3] = target: Luciferin 4-monooxygenase (Photinus pyralis) (UniProt P08659); test: Primary firefly luciferase (FLuc) qHTS assay for identification of artifact compounds. (AID 1845220); note: nearly all actives have a fitted effect of over 60% in size
How it was run: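 Cell-free, 1536-well qHTS. Buffer pH 7.6 with 0.01% Tween-20 and 0.05% BSA; 10 uM D-luciferin, 10 uM ATP; 10 nM P. pyralis luciferase; luminescence after 5 min.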

[4] = Primary fluorescence-based thiol-reactive (MSTI) qHTS assay for identification of artifact compounds. (AID 1845221); note: nearly all actives have a fitted effect of over 65% in size; note: potency is the fitted concentration of half-maximal effect
How it was run: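 Curve-fitted percent inhibition (4-parameter Hill) derived from fluorescence, Ex 525/Em 598 nm, scaled with Acetyl-MSTI and MSTI; 1 h incubation at room temperature.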

[5] = test system: Nanoluciferase (engineered Oplophorus gracilirostris luciferase); test: Primary Nanoluciferase (NLuc) qHTS assay for identification of artifact compounds. (AID 1845222); note: series mostly up to about 54 µM
How it was run: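 Compounds are pinned into diluted (1:55) conditioned medium of NLuc-expressing S16 cells and held 15 min at room temperature protected from light. Nano-Glo substrate follows, and luminescence is read 5 min later.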

[6] = Primary redox qHTS assay for identification of artifact compounds. (AID 1845223)
How it was run: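 Redox-cycling detection via DTT (250 uM final) oxidation coupled to Amplex Red (25 uM)/HRP (250 mU/mL) in HBSS. 15 min preincubation plus 30 min after DTT, room temperature. Ex/Em 525/598 nm; 4-parameter Hill fit against DMSO and 10 uM DA3003.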

Measured: Potency

Sequence of Phospholipid hydroperoxide glutathione peroxidase GPX4 (Homo sapiens) (P36969 whole entry, looked up): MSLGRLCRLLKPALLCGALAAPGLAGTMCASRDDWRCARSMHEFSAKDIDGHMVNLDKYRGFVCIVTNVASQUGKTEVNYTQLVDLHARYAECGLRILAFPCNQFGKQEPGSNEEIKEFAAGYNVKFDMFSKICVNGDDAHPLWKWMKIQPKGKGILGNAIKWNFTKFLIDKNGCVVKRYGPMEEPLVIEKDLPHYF
Sequence of Glutathione peroxidase 1 (Homo sapiens) (P07203 whole entry, looked up): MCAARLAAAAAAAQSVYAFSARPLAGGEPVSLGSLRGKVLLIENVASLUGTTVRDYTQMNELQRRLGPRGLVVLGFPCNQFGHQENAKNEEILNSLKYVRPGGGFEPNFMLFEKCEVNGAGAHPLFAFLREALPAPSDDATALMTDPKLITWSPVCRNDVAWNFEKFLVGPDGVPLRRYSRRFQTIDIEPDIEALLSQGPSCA

O=C(OC1C=C(CO)C2C(OC3OC(CO)C(O)C(O)C3O)OC=CC12O)c1ccc(O)cc1 (stereo not given)
active: [4] 3.27 µM
inactive: all other assays above

Nc1nc2c(nc(Sc3ccc(Cl)cc3)n2[C@@H]2O[C@@H]3COP(=O)(O)O[C@H]3[C@H]2O)c(=O)[nH]1
inactive: all assays above

OCC1OC(Oc2cc(O)cc(/C=C/c3ccc(OC4OC(CO)C(O)C(O)C4O)cc3O)c2)C(O)C(O)C1O (stereo not given)
inactive: all assays above

C=C1CC[C@@]2(OC1)O[C@H]1CC3[C@@H]4CC=C5C[C@@H](O)C[C@@H](O[C@@H]6OC[C@H](O)[C@H](O)[C@H]6O[C@@H]6O[C@@H](C)[C@H](O)[C@@H](O)[C@H]6O)[C@]5(C)C4CC[C@]3(C)[C@H]1[C@@H]2C (stereo not given in full)
not listed: [6]
inactive: all other assays above

C[C@@H](CC[C@@H]1[C@@]2(C)CCCC(C)(C)C2CC[C@@]1(C)O)CC(=O)O (stereo not given in full)
inactive: all assays above

Fc1ccccc1-c1nc2ccn(Cc3ccc(-c4ccc(C(F)(F)F)cc4C(F)(F)F)nn3)cc-2n1
inactive: all assays above

C/C(=C\CC/C(C)=C/CC[C@]1(C)CCc2cc(O)cc(C)c2O1)CC/C=C(\C)C(=O)O
active: [4] 4.62 µM
not listed: [6]
inactive: all other assays above

CC[C@@H](Nc1c(Nc2cccc(C(=O)N(C)C)c2O)c(=O)c1=O)c1ccc(C)o1
active: [4] 2.38 µM
inactive: all other assays above

CC1=C2CC(C)(C)CC2C(O)C2=C(C1)C(=O)OC2O (stereo not given)
inactive: all assays above

COc1cc(/C=C/C(=O)OC[C@H]2O[C@@H](OC3CC(C)=C(C(=O)O)C(C)(C)C3)[C@H](O)[C@@H](O)[C@@H]2O)cc(OC)c1O (stereo not given in full)
active: [4] 3.27 µM
inactive: all other assays above

CC1=CC(=O)CC(C)(C)[C@@]1(O)/C=C/C(C)O[C@@H]1O[C@H](CO)[C@@H](O)[C@H](O)[C@H]1O (stereo not given in full)
not listed: [6]
inactive: all other assays above

CC(C)=CCC(O)[C@](C)(O)C1[C@H](O)C[C@@]2(C)C3CC=C4C(C[C@H](O)[C@@H](O[C@@H]5O[C@H](CO)[C@@H](O)[C@H](O)[C@H]5O)C4(C)C)[C@]3(C)C(=O)C[C@]12C (stereo not given in full)
not listed: [6]
inactive: all other assays above

COc1ccc(CCC(=O)O)c(O[C@@H]2O[C@H](CO)[C@@H](O)[C@H](O)[C@H]2O)c1
inactive: all assays above

CCC(C)C(C(=O)O)N1Cc2c(OCC=C(C)C)c(C)c(OC)c(C(=O)O)c2C1=O (stereo not given)
inactive: all assays above

Cc1ncc(NC(=O)c2ccc(CN3CCN(C)CC3)c(C(F)(F)F)c2)cc1Nc1nccc(-c2cccnc2)n1
not listed: [6]
inactive: all other assays above

CC(=O)OC1(C)CC(O)C2(O)C=COC(OC3OC(CO)C(O)C(O)C3O)C12 (stereo not given)
inactive: all assays above

C[C@]1(O)CC[C@@H]2C(C(=O)O)=CO[C@@H](O[C@@H]3O[C@H](COC(=O)/C=C/c4ccc(O)c(O)c4)[C@@H](O)[C@H](O)[C@H]3O)[C@@H]21
active: [4] 3.27 µM
inactive: all other assays above

O=C(N[C@@H]1CC[C@@H](c2cccc(F)c2F)CN(CC(F)(F)F)C1=O)N1CCC(n2c(=O)[nH]c3ncccc32)CC1
inactive: all assays above

CC1(C)OC(=O)C=C[C@@]2(C)C1CC(=O)[C@]1(C)C2CC[C@@]2(C)[C@H](c3ccoc3)OC(=O)[C@H]3O[C@]321 (stereo not given in full)
inactive: all assays above

COc1cc(C(=O)OCC2=CCC3C(C(=O)O)=COC(O[C@@H]4O[C@H](CO)[C@@H](O)[C@H](O)[C@H]4O)C23)ccc1O (stereo not given in full)
active: [4] 11.6 µM
not listed: [6]
inactive: all other assays above

COc1cc2c(cc1O)C(c1ccc(O)cc1)C(C)C(C)C2 (stereo not given)
inactive: all assays above
